# Measured values as given in PubChem BioAssay (NCI).
# Compounds without any hit were thinned out: in the full panel of roughly 83,000, 20% have a hit.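 Testing used 96-well plates and a 48-hour single-concentration exposure. Example: -40 means 40% of the starting cells died.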 The source made the active and inactive calls. How the source made its calls: active means growth percent below 10; inactive means the rest.
# System: MDA-MB-468 breast
# Test: NCI-60 one-dose screen, 48 h (100 = growth as untreated, 0 = no growth, -100 = all killed)
# Conditions: 10 µM unless noted
row,SMILES,growth
1,COc1cc(-c2c3c(nc4c2c(C)nn4-c2ccccc2)-c2ccccc2C(=O)C3=O)cc(OC)c1OC,88.9% (inactive)
2,COc1cc(-c2cc(-c3nc4ccc(Cl)cc4[nH]3)[nH]n2)cc(OC)c1OC,35.9% (inactive)
3,O=C(O)CCC/C=C\C[C@H]1C=CC(=O)/C1=C/C[C@@H](O)CCc1cccc(C(F)(F)F)c1,-6.7% (active)
4,CCOC(=O)c1sc(-c2ccc(OS(=O)(=O)c3ccc(Br)s3)c(C=O)c2)nc1C,18.1% (inactive)
5,CCCCc1nc2c(N)nc3ccccc3c2n1Cc1ccc(OC)cc1,41.2% (inactive)
6,O=C1Nc2ccccc2[C@]12CC(c1ccccc1)=NN2,56.5% (inactive)
7,COc1ccc(/C=C2\CCC/C(=C\c3ccc(OC)c(OC)c3)C2=O)cc1OC,-16.6% (active)
8,Nc1ccccc1-c1ccc([N+](=O)[O-])cc1,67.5% (inactive)
9,CC1(C)CCC(=NNC(N)=S)CC1,103% (inactive)
10,Cc1ccc(S(=O)(=O)n2cc(CNc3ccc(N4CCOCC4=O)cc3)c3ccccc32)cc1,-9.46% (active)
11,NC(=O)c1c(NC(=O)c2ccccc2C(F)(F)F)sc2c1CCC(=O)C2,14.9% (inactive)
12,COc1ccc(C(O)c2cc3c(N)c(C(=O)Nc4ccc(Cl)cc4)sc3nc2C)cc1 (stereo not given),3.39% (active)
13,O=C(Nc1cc(Cl)cc(Cl)c1)Nc1ccc2oc(=O)ccc2c1,15.7% (inactive)
14,CC(C(=O)O)(C1CCCCC1)C1(O)CCCCC1 (stereo not given),106% (inactive)
15,COc1ccc(C2C=C(c3ccc(N)cc3)N=C3SC=CN32)cc1OC (stereo not given),101% (inactive)
16,Cc1cc(N/N=C/c2nc(-c3ccccc3)oc2C)c2cc(Br)ccc2n1,35.7% (inactive)
17,OC(c1cc2cc(Cl)c(Cl)cc2c2cc(C(F)(F)F)ccc12)C1CCCCN1 (stereo not given),-92.2% (active)
18,Oc1ccc(CSc2nnc(-c3ccc(Cl)cc3)n2-c2ccccc2)c2cccnc12,14.5% (inactive)
19,C=C(C)[C@@H]1CC[C@]2(COP(=O)(OCC)OCC)CC[C@]3(C)[C@H](CC[C@@H]4[C@@]5(C)CCCNC(C)(C)[C@@H]5CC[C@]43C)[C@@H]12,24.6% (inactive)
20,CSc1nc(NCc2ccccc2)c(C#N)c(-c2cccc([N+](=O)[O-])c2)n1,110% (inactive)

row,SMILES,growth
1,Cn1cc([C@@H]2Nc3ccc4[nH]ncc4c3[C@H]3[C@H]4CCC(C4)[C@H]32)c(C(F)(F)F)n1,53.4% (inactive)
2,CCOC(=O)/C=c1\sc2n(c1=O)C1C(NN=2)N(CC)C(=O)N1CC (stereo not given),48.4% (inactive)
3,CN1CCN(CCCOc2cccc3nc(Nc4ccc(F)c(F)c4)ccc23)CC1,-67.3% (active)
4,COC(/C=C/c1ccc([N+](=O)[O-])cc1)OC,73.4% (inactive)
5,Cc1ccc(-[n+]2c3cc(N)c(C)cc3nc3cc(C)c(Nc4ccccc4)cc32)cc1,-86.2% (active)
6,CCCC[P+](c1ccccc1)(c1ccccc1)c1ccccc1,-6.92% (active)
7,N=c1c2cc(-c3ccccc3)oc2ncn1/N=C/c1ccc(Cl)cc1,88.2% (inactive)
8,O=C1/C(=C/c2ccccc2[N+](=O)[O-])COc2ccc(O)cc21,-9.15% (active)
9,COc1cc(NCC(O)CN(CC(C)C)CC(C)C)c2ncccc2c1 (stereo not given),-19.8% (active)
10,CN1C(=O)C2(SCC(C(=O)NCC(=O)OC(C)(C)C)N2C(=O)C2CCCCC2)c2ccccc21 (stereo not given),104% (inactive)
11,O=C(Nc1cccc(Cl)c1)c1cc(Cl)ccc1O,-1.28% (active)
12,C[N+](C)(CCCCCC[N+](C)(C)C1c2ccccc2-c2ccccc21)C1c2ccccc2-c2ccccc21,107% (inactive)
13,Cc1c(Cl)cccc1NC(=O)c1sc2nc3c(cc2c1N)CN(Cc1ccccc1)CC3,29.1% (inactive)
14,Nc1ncnc2c1CN(Cc1ccccc1)CC2,112% (inactive)
15,Cn1c(=O)[nH]c(=O)c2nc(CCC(=O)NCCC(=O)O)c(=O)[nH]c21,102% (inactive)
16,COc1cccc(Nc2nc(SC)nc(-c3cccc([N+](=O)[O-])c3)c2C#N)c1,81.2% (inactive)
17,CCN(CC)CCNC(=O)n1cc(-c2ccncc2)c(-c2ccc(Cl)c(OC)c2)n1,88.3% (inactive)
18,CCN(CC)CCCOc1ccc2ncnc(Nc3ccc(Oc4cccc(C(F)(F)F)c4)c(Cl)c3)c2c1,-64.7% (active)
19,NC(=N\N=C/Cc1ccccc1)/C(N)=N\N=C\Cc1ccccc1,112% (inactive)
20,COc1cc(-c2nc(N)n(CC(=O)Nc3ccc(/C(C)=N\O)cc3)n2)cc(OC)c1OC,104% (inactive)
